# p53 reactivator = qHTS assay for re-activators of p53 using a Luc reporter; H1299 p53-A138V BP100-luciferase reporter, luminescence, 24 h; Potency, µM (titrated, usually from 92.2 µM), for the others: at the highest dose activity change, positive = activation, actives largely listed as activators; 0.063% of 320,000 active; AID 504706, 2011; further: % of control where 0% means no effect; nearly all actives have a fitted effect of over 45% in size
#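 H1299 (p53-null), stable ts p53-A138V + BP100-Luc; 1000 cells/well, Opti-MEM/10% FBS; cpd 4 pt, 1:5; 24 h, 37 deg C, 5% CO2; detection reagent 10 min RT; luminescence.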
# SMN2 splice up = qHTS Assay for Enhancers of SMN2 Splice Variant Expression; HEK293 SMN2-luciferase splicing reporter, luminescence, 30-36 h; Potency, µM (highest dose often 46.1 µM), inactives show top-dose activity change, positive = activation, most hits filed as activators; 2.8% of 210,000 active; AID 1458, 2008; further: % of control where 0% means no effect; nearly all actives have a fitted effect of over 55% in size
#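 HEK293 cells carry an SMN2 minigene-luciferase reporter in which exon 7 inclusion puts luciferase in frame. Cells were seeded at 2000 cells/well, attached for 10-12 hours, then exposed to compounds for 30-36 hours at 37C before ONE-Glo luminescence.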
# Rab9 promoter act = qHTS Assay for Rab9 Promoter Activators. Huh7 Rab9 promoter-luciferase reporter, luminescence, 24 h. 2.8% of 320,000 active. Potency, µM (series often up to 9.22 µM), for the others: at the highest dose activation, negative = inhibition, most hits filed as activators; further: % of control where 0% means no effect; nearly all actives have a fitted effect of over 60% in size
#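 Huh7 cells stably carrying a Rab9 promoter-luciferase reporter, 1500 cells per well in OP-MEM I with 10% FBS, treated with compound 24 hours at 37C. Luciferase activity read by luminescence after 10 minutes with Amplite reagent.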
# NPC1 prom act = qHTS Assay for NPC1 Promoter Activators. Potency, µM (titrated, usually from 9.22 µM), for the others: at the highest dose activation, usual class: activators. 2.4% of 320,000 active. Huh7 NPC1 promoter luciferase reporter, 24 h; further: % of control where 0% means no effect; nearly all actives have a fitted effect of over 60% in size
#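 Luminescence read-out of NPC1 promoter-driven luciferase in stably transfected Huh7 cells; compounds delivered in DMSO and left 24 h at 37C, 5% CO2, qHTS titration format.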
# ELG1 genotoxic = qHTS screen for small molecules that induce genotoxicity in human embryonic kidney (HEK293T) cells expressing luciferase-tagged ELG1; HEK293T ELG1-luciferase reporter, luminescence, 16 h; Potency, µM (titrated, usually from 46 µM), for the others: top-dose activity change, positive = activation, most hits filed as activators; 1.3% of 330,000 active; AID 504466, 2011; further: % of control where 0% means no effect; nearly all actives have a fitted effect of over 60% in size
#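 16 hr compound incubation (37 °C, 5% CO2) of HEK293T cells carrying luciferase-tagged ELG1; luciferase then measured by ONE-Glo luminescence after 30 min at RT.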
# FLuc modulator = qHTS profiling assay for firefly luciferase inhibitor/activator using purifed enzyme and Km concentrations of substrates (counterscreen for miR-21 project). Luciferin 4-monooxygenase (Photinus pyralis), P08659. purified FLuc, Km substrates, luminescence inhibition. 6.9% of 360,000 active. Potency, µM (titrated, usually from 57.5 µM), for the others: top-dose activity change, negative = inhibition, actives largely listed as inhibitors;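 further: plate controls were vehicle for no effect and reference inhibitor for full effect; nearly all actives have a fitted effect of over 55% in size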
# Target sequence (P08659 whole entry, looked up): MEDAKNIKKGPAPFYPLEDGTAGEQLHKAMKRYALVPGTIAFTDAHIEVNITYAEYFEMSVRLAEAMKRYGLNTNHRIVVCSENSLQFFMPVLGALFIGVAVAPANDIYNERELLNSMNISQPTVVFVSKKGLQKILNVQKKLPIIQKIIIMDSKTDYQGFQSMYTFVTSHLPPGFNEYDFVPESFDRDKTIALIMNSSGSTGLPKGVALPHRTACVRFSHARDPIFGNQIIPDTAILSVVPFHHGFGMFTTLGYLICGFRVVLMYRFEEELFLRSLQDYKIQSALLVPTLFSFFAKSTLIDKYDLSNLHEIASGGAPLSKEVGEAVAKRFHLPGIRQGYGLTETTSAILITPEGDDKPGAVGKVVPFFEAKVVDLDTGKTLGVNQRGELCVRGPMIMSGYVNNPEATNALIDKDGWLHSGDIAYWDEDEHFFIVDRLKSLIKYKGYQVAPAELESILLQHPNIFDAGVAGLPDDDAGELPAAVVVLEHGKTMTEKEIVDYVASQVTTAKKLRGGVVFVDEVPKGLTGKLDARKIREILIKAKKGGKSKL
#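 Purified P. pyralis luciferase (10nM final) with 10uM D-luciferin and 10uM ATP (Km levels) in 50mM Tris acetate pH 7.5, 10mM Mg acetate, 0.01% Tween-20, 0.05% BSA; qHTS 6-point titration, ~60 µM downward; luminescence read.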
# * marks the source's active call; other numbers are inactive results; ? = inconclusive; nt = no result shown; [ ] = remark or other dose. Only some compounds are listed: those with a hit (about 7.3% of all), similar ones and a draw of the others. The call rests on the fitted dose curve; in most records, active means well fitted curve in the direction sought with a large enough effect; inconclusive means small, poorly fitted or top-dose-only effect, or another doubt; inactive means no such curve, though single readings can be large; an effect the other way counts as inactive or inconclusive. Potency means the concentration at half of the fitted maximal effect.
SMILES,p53 reactivator,SMN2 splice up,Rab9 promoter act,NPC1 prom act,ELG1 genotoxic,FLuc modulator
O=C(O)Cn1cc(/C=C2/SC(=O)N(CC(=O)N3CCCCCC3)C2=O)c2ccccc21,-1.5%,nt,-1.7%,-2.0%,0.5%,?
Cc1ccc(CCN2CC(C(=O)NCCCN3CCC(C)CC3)CC2=O)cc1 (configuration not stated),-4.0%,nt,-1.8%,0.9%,0.2%[9.26 µM],-0.7%
Cc1ccc(-c2cc(NC(=O)C(C)Oc3ccc(C)c(C)c3)on2)cc1 (configuration not stated),nt,24.3%,nt,nt,nt,-0.5%
CSc1ccc(CCNC(=O)C(C)n2nc(C)c3sc4ccccc4c3c2=O)cc1 (configuration not stated),nt,nt,nt,nt,nt,13.5µM*
CCN(CC)c1ccc(/C=N/NC(=O)c2cccc(N3CCCC3=O)c2)cc1,8.1%,-4.9%,-2.7%,6.8%,8.3%,15.1µM*
CC(C)CC(NC(=O)OCC1c2ccccc2-c2ccccc21)C(=O)O (configuration not stated),nt,12.6µM*,nt,nt,nt,nt
Cc1ccc(NC(=O)Cc2ccc(-n3c(C)nc4cccnc43)cc2)c(Cl)c1,nt,nt,nt,nt,nt,-1.0%
Cc1ccc(O)c(C2=NNC(c3ccc(Cl)cc3)C2)c1 (configuration not stated),20.5%,nt,27.3%,-0.2%,5.1%,26.9µM*
Cc1sc2nc(-c3ccccc3)oc(=O)c2c1C,-1.5%,nt,20.5%,20.0%,2.6%,5.36µM*
Cc1ccc(SC[C@H](c2ccccc2)N2CCN(C)CCC2=O)cc1,12.9%,nt,2.82µM*,?,?,15.1µM*
Cc1ccc(Cl)cc1N(C)C(=O)c1cc2ccc3cccnc3c2[nH]1,nt,nt,nt,nt,nt,-11.5%
Clc1ccc(SCc2cn3ccsc3n2)cc1,?,25.4%,3.98µM*,2.82µM*,?,10.7µM*
COc1ccc(NC(=O)c2cccc(N3C(=O)c4cccc([N+](=O)[O-])c4C3=O)c2)cc1,4.4%,nt,13.1%,-2.8%,12.0%,8.49µM*
COc1ccc(C(=O)Nc2ccccc2C(=O)Nc2ccncc2)cc1,-5.3%,nt,?,?,?,1.69µM*
O=C(c1cn(-c2ccccc2)nc1-c1cccs1)N1CCN(c2ccccn2)CC1,-9.0%,-35.7%,2.9%,-3.6%,-18.1%,3.79µM*
Cc1ccnc(NC(=O)c2ccc(S(=O)(=O)N3CCCCCC3)cc2)c1,?,nt,26.7%,16.1%,11.3%,8.49µM*
CCOC(=O)C1CCN(c2c(C(=O)c3ccc(C)cc3)cnc3ccc(F)cc23)CC1,nt,2.9%,nt,nt,nt,2.2%
Clc1cccc2sc(N3CCN(c4ccccc4)CC3)nc12,?,26.3%,29.7%,?,-0.2%,?
O=C(Cc1cccs1)Nc1nnc(SCc2ccc(C(F)(F)F)cc2)s1,1.0%,-16.4%,1.1%,-2.8%,-0.5%,-1.6%
Cc1ccc(-n2[nH]c(C)c(C=Nc3ccc(S(=O)(=O)Nc4nccs4)cc3)c2=O)cc1,6.5%,16.7%,-1.8%,-0.9%,3.6%,?
COc1ccc(OCc2cc(C(=O)N(Cc3nccn3C)C(C)C)no2)c2ccccc12,?,nt,3.16µM*,?,12.9%,13.5µM*
COC(=O)c1cc(CSc2nc3ccccc3[nH]2)oc1C,?,-44.9%,?,?,9.2µM*,7.57µM*
COc1cccc(N2CCN(C(=O)c3ccc(Cl)c(NC4=NC5CS(=O)(=O)CC5S4)c3)CC2)c1 (configuration not stated),-3.9%,nt,-5.5%,-5.5%,-9.6%,2.3%
O=C(OCc1cc(=O)n2ccsc2n1)c1ccc(O)cc1O,?,nt,23.0%,?,?,?
Cc1ccc(O)c(NC(=O)c2cc(-c3ccc(F)cc3)on2)c1,10.6%,?,26.8%,?,7.6%,-13.4%
SMILES,p53 reactivator,SMN2 splice up,Rab9 promoter act,NPC1 prom act,ELG1 genotoxic,FLuc modulator
O=C(Cc1cccs1)N/N=C/C(Cl)=C/c1ccccc1,10.4%,?,3.55µM*,?,?,-10.3%
COC1=C(c2ccccc2)C(=O)c2ccccc2C1=O,5.0%,-19.2%,12.5%,-0.6%,-7.9%,-15.0%
CS(=O)(=O)Nc1ccc(-c2nc3ccccc3s2)cc1,nt,nt,nt,nt,nt,1.07µM*
CCOc1ccc(CNC(=O)C2CCN(c3nc4ccccc4nc3C(F)(F)F)CC2)cc1OC,nt,nt,nt,nt,nt,-1.6%
CCOc1ccc(N(CC(=O)Nc2ccc(C)cc2)S(C)(=O)=O)cc1,?,nt,0.891µM*,3.55µM*,?,15.1µM*
CCOC(=O)c1c(C)c(C(=O)NCCc2ccc(OC)cc2)c(C)n1CC,nt,-6.1%,nt,nt,nt,3.4%
COc1cccc(NC(=O)Nc2ccc(C(C)(C)C)cc2)c1,23.0%,11.2µM*,?,?,-9.1%,3.01µM*
O=C(N/C(=C/c1cccc(Br)c1)c1nc(=S)[nH][nH]1)c1ccccc1,6.3%,3.1%,6.5%,-1.3%,12.1%,6.75µM*
Cc1c(/C=C/C(=O)c2ccc(Cl)s2)cnn1C,?,8.8%,?,?,?,1.51µM*
O=C(O)Cc1ccc(N=Cc2c(O)ccc3ccccc23)cc1,5.0%,15.5%,-0.7%,-3.1%,-2.4%,?
COC(=O)c1ccc(COc2ccc(C)c(C)c2)o1,7.4%,nt,1.58µM*,1.41µM*,?,?
Cc1nc(SCC(=O)Nc2nsc(-c3ccc(C(C)(C)C)cc3)n2)c2c3c(sc2n1)CCCC3,nt,-3.9%,nt,nt,nt,2.8%
CCc1cc(=O)oc2cc(OCc3ccc(C(=O)O)o3)ccc12,?,nt,?,?,17.3%,26.9µM*
CCCCOc1ccc(C(=O)O)cc1,-4.0%,5.6%,8.2%,0.0%,1.7%,0.3%
O=C(Nc1ccccc1-c1nc2ccccc2s1)c1ccc(F)cc1,nt,-17.9%,nt,nt,nt,-1.3%
Cc1ccc2nc(-c3cc(NC(=O)c4ccc5c(c4)OCCO5)ccc3Cl)oc2c1,nt,5.9%,nt,nt,nt,?
O=C(COc1ccc(Cl)cc1Cl)N1CCCCCC1,6.5%,-3.0%,4.7%,4.6%,12.9%,?
CCOC(=O)c1cc(-c2ccc(F)cc2)n(CCC(=O)NC2CCC(C)CC2)c1C (configuration not stated),nt,nt,nt,nt,nt,-6.8%
CSc1ccccc1NC(=O)c1ccc(N2CCCC2=O)cc1,?,nt,?,?,?,15.1µM*
Cc1c(C(=O)Oc2cccc3ccccc23)cnn1-c1ccccc1,?,?,?,21.8%,8.91µM*,9.53µM*
O=C(CN1C(=O)c2ccccc2S1(=O)=O)c1ccccc1F,-19.8%,nt,?,?,4.7%,10.7µM*
O=C(/C=C\Nc1ccc2c(c1)OCO2)c1ccc(Cl)s1,7.3%,3.55µM*,0.316µM*,0.398µM*,0.82µM*,0.239µM*
C(=N\Nc1nc2ccccc2[nH]1)/c1ccc2ncccc2c1,-7.7%,nt,0.794µM*,1.41µM*,-8.4%,2.13µM*
COc1ccccc1C(=O)N/N=C/C(C)=C/c1ccccc1,0.2%,nt,14.7%,?,14.4%,9.53µM*

# Source: PubChem BioAssay (National Center for Advancing Translational Sciences (NCATS))
